Hits are enriched below; roughly 3% of the tested compounds scored in any of these assays.
DRD3 agonist: qHTS of D3 Dopamine Receptor Agonist: qHTS; D(3) dopamine receptor (Homo sapiens), P35462; D3R DiscoveRx beta-arrestin cells, luminescence, 90 min; max activation, %; 410,000 tested, 0.58% active; AID 652048, 2013; in the data active = max activation above about 30%; also: 0% is about no effect
Target sequence (P35462 whole entry, looked up): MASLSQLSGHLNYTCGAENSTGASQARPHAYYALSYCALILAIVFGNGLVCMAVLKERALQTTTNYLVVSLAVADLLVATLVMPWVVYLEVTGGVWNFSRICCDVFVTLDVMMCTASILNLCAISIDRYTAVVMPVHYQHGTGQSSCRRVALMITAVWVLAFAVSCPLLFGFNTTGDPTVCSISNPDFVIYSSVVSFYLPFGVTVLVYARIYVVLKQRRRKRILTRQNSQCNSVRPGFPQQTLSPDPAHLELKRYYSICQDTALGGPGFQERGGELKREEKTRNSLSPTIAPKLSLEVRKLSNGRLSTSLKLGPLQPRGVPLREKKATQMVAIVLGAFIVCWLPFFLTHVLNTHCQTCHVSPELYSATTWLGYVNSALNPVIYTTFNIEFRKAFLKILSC
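Agonist-mode cell screen: cells plated at 1500/well and incubated overnight at 37 °C, then exposed to library compounds for 90 min at 37 °C. Detection reagent was added for 30–60 min at room temperature, and luminescence was read.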
D3 antag: qHTS of D3 Dopamine Receptor Antagonist: qHTS; max response, negative = inhibition, %; AID 652054, 2013; 360,000 tested, 2.5% active; D3R cells, DiscoveRx beta-arrestin luminescence, antagonist mode; hits give low values; D(3) dopamine receptor (Homo sapiens), P35462; in the data active = max response below about -50%; inconclusive = no clear call, values can overlap the other calls; also: % is scaled to controls: 0 for no effect and ±100 for the full control effect
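Cells expressing the human receptor were seeded at 1500 cells/well, incubated overnight at 37 degrees C in 5% CO2, then exposed to library compounds with dopamine controls for 90 minutes at 37 degrees C before luminescent detection.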
GRP78 ERSR act: qHTS for Inducers of the Endoplasmic Reticulum Stress Response (ERSR) in Human Glioma: qHTS; Potency, µM, without a hit: at the top dose activation, actives largely listed as activators; 420,000 tested, 0.02% active; U87-MG GRP78 promoter luciferase reporter, 16 h; also: potency is read from the fitted curve at half-maximal effect; series mostly up to about 76 µM; % of control where 0% means no effect; nearly all actives have a fitted effect of over 35% in size
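Stably transfected U87-MG glioma cells carrying a GRP78-based luciferase sensor; 16 h compound incubation. Luminescence end-point read 10 min after Bright-Glo addition at room temperature.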
Nrf2 ARE act: qHTS of Nrf2 Activators. Potency, µM (titrated, usually from 46.1 µM), for the others: at the highest dose activation, usual class: activators. AID 624171, 2012. AREc32 ARE-luciferase reporter (MCF7-derived line), luminescence, 24 h. 410,000 tested, 0.31% active; also: potency is read from the fitted curve at half-maximal effect; % of control where 0% means no effect; nearly all actives have a fitted effect of over 65% in size
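Cells of the AREc32 ARE-luciferase line are plated in OPTI-MEM containing 5% FBS and left overnight at 37 deg C. Compounds are pinned in, incubation continues 24 hr, and firefly luciferase signal is then measured.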
An asterisk follows results filed as active; ? = inconclusive; nt = not tested or not shown; ! = a repeat was not active; [ ] = remark or other dose. Unless noted, calls follow the shape of the dose curve; as a rule, active = well fitted curve in the direction sought with a large enough effect; inconclusive = small, poorly fitted or top-dose-only effect, or another doubt; inactive = no such curve, though single readings can be large; an effect the other way counts as inactive or inconclusive.

SMILES	DRD3 agonist	D3 antag	GRP78 ERSR act	Nrf2 ARE act
CCN1CCCC1CNc1ccc(S(C)(=O)=O)cc1[N+](=O)[O-] (configuration not stated)	-18	-54*	-2%	1%
COc1ccccc1N1CCN(C2CCCN(C(=O)c3cc(C(C)C)on3)C2)CC1 (configuration not stated)	-2	-62*	-2%	6%
CN(C(=O)c1cccc(NC(=O)Cc2cccc([N+](=O)[O-])c2)c1)C1CCCC1	-19	-75*	-1%	6%
CO[C@H]1C[C@H](O[C@@H]2/C(C)=C/C[C@@H]3C[C@@H](C[C@]4(CC[C@H](C)[C@@H](C5CCCCC5)O4)O3)OC(=O)[C@@H]3C=C(C)/C(=N/O)[C@H]4OC/C(=C\C=C\[C@@H]2C)[C@]43O)O[C@@H](C)[C@@H]1O	-3	nt	nt	nt
C[C@@H](CO)[C@H](/C=C/c1ccccc1)CCO[Si](c1ccccc1)(c1ccccc1)C(C)(C)C	nt	nt	-3%	nt
CNc1ccc(C=C2c3ccccc3-c3ccccc32)cc1	nt	nt	-3%	nt
O=C1C2ON(c3ccccc3)C(c3cccnc3)C2C(=O)N1c1ccccc1 (configuration not stated)	7	-2	-1%	0%
CCOC(=O)N1CCN(C2=C(NS(=O)(=O)c3ccc(C)cc3)C(=O)c3ccccc3C2=O)CC1	-5	?	-4%	-4%
COc1ccc([C@H]2CC(=O)C=C(c3cc(C)ccc3F)C2)cc1	-5	-23	-6%	-2%
COc1cc(NC(=NS(=O)(=O)c2ccccc2)c2ccccc2)ncn1	-30	-100*	-2%	5%
Cc1cccc2cc(CN(CC3CCCO3)C(=O)c3ccccc3F)c(N(C)C)nc12 (configuration not stated)	nt	nt	-5%	nt
Cc1cccc(N2CCN(Cc3ccoc3)CC2)c1C	-32	-87*	0%	0%
OC(C#CCN1CCCCC1)c1ccccc1 (configuration not stated)	-14	-51*	-3%	0%
CCn1nc(C)c(CN2Cc3ccccc3OC(c3ccccc3OC)C2)c1C (configuration not stated)	nt	nt	-2%	nt
CCOc1ccc(C(=O)CN2CCN(S(=O)(=O)c3ccc(Cl)cc3)CC2)cc1	-8	-57*	-1%	5%
CC(C)(C)c1cc(O)c(C(C)(C)C)cc1O	nt	nt	40µM*!	nt
CCOC(=O)c1ccc(S(=O)(=O)N2CCN(c3nc(-c4cccs4)nc4ccccc34)CC2)cc1	nt	nt	-3%	nt
COC(=O)[C@H](CCSC)NC(=O)c1ccc(NC[C@@H](N)CS)cc1-c1ccccc1	nt	nt	-8%	nt
Cn1c(-c2ccc(-c3ccccc3)cc2)c[nH]c1=S	-22	?	0%	15%
CC(C)=CCC/C(C)=C/CC/C(C)=C/CC/C(C)=C/C(=O)O	nt	nt	-1%	nt
CC(CC(=O)O)CC(=O)Nc1cc(C(F)(F)F)cc(C(F)(F)F)c1 (configuration not stated)	-9	1	-1%	0%
CCN1C(=O)/C(=C2\C=Cc3ccccc3N2CC)SC1=S	-14	-91*	3%	?
Fc1ccccc1-c1nc(-c2ccncc2)no1	0	32	-1%	13µM*
O=C(NCc1nnc(SCc2ccc(F)cc2)n1-c1ccccc1)C12CC3CC(CC(C3)C1)C2	0	-51*	-4%	4%
COc1ccc(CNc2nc(-c3ccc(N(C)C)cc3)nc3ccccc23)c(OC)c1	nt	nt	-9%	nt
SMILES	DRD3 agonist	D3 antag	GRP78 ERSR act	Nrf2 ARE act
CC(C)CC(c1nnnn1Cc1ccco1)N1CCN(C2CCCC2)CC1 (configuration not stated)	1	-60*	-4%	0%
O=c1c2ccccc2c2ccccc2c(=O)n1Cc1cccnc1	-9	-108*	2%	2%
CCn1c(=NC(=O)c2ccc(N3C(=O)CCC3=O)cc2)sc2c(OC)ccc(OC)c21	2	-76*	-6%	0%
Cc1csc(NC(=O)c2ccccc2)n1	2	-2	-4%	6%
CC(=O)Oc1cc2c(c3ccccc13)CCC2=O	-1	-17	-1%	13µM*
CC(C)(C)n1ncc2c(=O)n(Cc3cccc(C(F)(F)F)c3)cnc21	nt	nt	-2%	nt
Cc1cccc(OCC(=O)Nc2cc(C)c(O)c(-c3nc4ccccc4o3)c2)c1	nt	nt	1%	nt
COc1ccccc1Cc1c(-c2ccco2)nc2cc(C)c(Br)c(C)n12	-16	-107*	nt	11µM*
CSCCCN1CCC(n2nccc2NC(=O)CCCc2ccccc2)CC1	-47	-50*	-6%	0%
C[C@H](CO)N1C[C@H](C)[C@@H](CN(C)C(=O)c2cnccn2)Oc2cc(C#CCC3CCCC3)ccc2S1(=O)=O	-7	-61*	-1%	3%
C/C=C(/C)C(=O)OC1C(OC(C)=O)[C@@]2(CO)C(O)C[C@@]3(C)C(=CCC4[C@@]5(C)CCC(OC6OC(C(=O)O)[C@@H](O[C@@H]7OC(CO)C(O)C(O)C7O)C(O)[C@H]6O[C@@H]6OC(CO)C(O)C(O)C6O)[C@](C)(CO)C5CC[C@@]43C)C2CC1(C)C (some centres not stated)	nt	nt	-6%	nt
O=C(CCCN1CCC(C(=O)c2ccc(F)cc2)CC1)c1ccc(F)cc1	-23	-101*	-2%	0%
O=P(c1ccccc1)(c1ccccc1)C(c1ccco1)N1CCOCC1 (configuration not stated)	-28	-61*	-2%	0%
Oc1ccc(Cl)cc1CNCc1ccc(Cl)cc1	-27	?	-1%	15%
CCC(CC)NC(=O)Nc1cccc(C)c1C	0	17	0%	0%
COc1ccc(C(=S)Nc2ccc(C)cc2)cc1	-11	-67*	-5%	4%
CSc1nc(N)nc2c1ncn2CC(=O)NCc1ccccc1	8	32	-2%	0%
COc1cc(OC)c(OC)cc1CN1CCCC(C(=O)c2ccccc2SC)C1 (configuration not stated)	-7	-61*	-5%	0%
CCC1CN(CCNC(=O)c2cc(C(C)C)nn2C)Cc2cc(OC)ccc2O1 (configuration not stated)	nt	nt	-3%	nt
O=C(Nc1cccc2nsnc12)c1cccs1	-3	-17	?	7.9µM*
CCN(CC)S(=O)(=O)c1ccc(NCc2ccccn2)nc1	-2	3	0%	-1%
COc1ccccc1N1CCN(CCCn2c(=S)[nH]c3ccccc3c2=O)CC1	-19	-109*	-7%	0%
COc1cc(/C=N/NC(=O)c2cc(-c3ccccc3)nc3ccccc23)ccc1O	-9	23	2%	3%
O=C(CCN1CCN2CCCC2C1)N1c2ccccc2Sc2ccc(Cl)cc21 (configuration not stated)	-16	-54*	-1%	12%
CC1CN(CCC(=O)NC(c2cccnc2)C(F)(F)F)Cc2cc(Cl)ccc2O1 (configuration not stated)	nt	nt	-4%	nt
SMILES	DRD3 agonist	D3 antag	GRP78 ERSR act	Nrf2 ARE act
c1ccc2c(c1)nc(N1CCCCCC1)c1nncn12	-2	-27	-1%	2%
CCOC(=O)c1c(C)n(C)c2ccc(OCC(O)CN3CCC(C)CC3)cc12 (configuration not stated)	-21	-102*	-3%	4%
Cc1c(C(=O)NCC2(N3CCCCC3)CCCC2)cnn1-c1nccc(-c2ccccc2F)n1	nt	nt	-2%	nt
COc1cc(/C=N/NC(=O)c2cnn3c(C)cc(-c4ccccc4)nc23)ccc1O	47*	0	-16%	2%
CCOC(=O)C1(CC2CC2)CCN(Cc2ccc3cccc(F)c3n2)CC1	-19	-96*	-2%	9%
O=C(Nc1ccc(Cl)cc1)Nc1nnc(-c2ccncc2)s1	49*	27	-3%	1%
Cc1ccc(NC(=O)c2nc(S(=O)(=O)Cc3ccccc3F)ncc2Cl)cc1C	nt	nt	-1%	nt

Assay outcomes deposited in PubChem by National Center for Advancing Translational Sciences (NCATS).
